From PubChem BioAssay
Records with an inconclusive call do not appear. Activity calls are given as the source filed them.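 The calls were made as follows, unless noted: active = growth inhibition above 25% in both replicates, a cutoff set 3 SD above the mean; inconclusive = above 25% in only one replicate; inactive = the rest.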

What was measured:
[1] = reducers of endogenous Her2 protein level, primary screen, SKBR3 breast tumor cells, AlphaScreen, ATP viability (AID 461;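 active = Her2 level under about 52% in both replicate screens, with viability over 70% of control, limit read from the data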;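 as to Her2 level: lower value means less Her2 protein in the cells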;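 as to viability: percent of carrier control wells set as 100% viability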); details: 18-24 h, measured here: SKBR3 viability, ATP luminescence, at 10 µM
[2] = molecular target: Receptor tyrosine-protein kinase erbB-2 (Homo sapiens) (UniProt P04626); assay: as above; details: 18-24 h, at 10 µM, stronger effect = lower value
[3] = SK-BR-3 cell growth inhibitors, pilot screen, 24 h, human (AID 572;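 active = viability at or below 10% of carrier control in both of two separate runs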;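 also: compound exposure lasted between 18 and 24 h rather than exactly 24 h; 100% = carrier-treated control wells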); details: SK-BR-3 viability, CellTiter-Glo luminescence, at 10 µM, stronger effect = lower value
[4] = HUVEC growth inhibition – cell-based, human, primary screen (AID 575;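 active = viability at or below 30% in both replicate assays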;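 also: 100% = median of untreated cell wells with 0.1% DMSO on each plate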); details: HUVEC proliferation, CellTiter-Glo luminescence, 72 h; at 10 µM; stronger effect = lower value
[5] = growth inhibitors of H69AR lung tumor, primary screen, human, duplicate replicates (AID 580;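 active = viability at or under a set limit in both replicates, limit being median viability minus 3 SD, cut at about 48% in these data, passing the limit was not always enough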;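 also: 100% = mean luminescence of untreated wells and 0% = no signal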); details: H69AR lung tumor cells viability, ATP luminescence, 72 h; at 10 µM; stronger effect = lower value
[6] = reversal of MRP1-mediated doxorubicin resistance, pilot screen, H69AR cells, doxorubicin co-treatment (AID 601;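 active = viability loss from added drug above about 55%, and viability with drug at most 40%, in both replicates, limit read from the data, passing the limit was not always enough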); details: CellTiter-Glo, 72 h, at 10 µM; for differential viability (reversal): stronger effect = higher value
[7] = 384-well plate pilot, post-Golgi transport modulator project, inhibition of yeast transport mutant growth (AID 636; in the data active = inhibition above about 31%); details: absorbance 615 nm, about 18 h, stronger effect = higher value
[8] = growth suppression of yeast trafficking mutant, preliminary HTS, modulators of trafficking downstream of Golgi apparatus project, 1536-format plate, OD 615 nm (AID 637; in the data active = inhibition above about 30%); details: yeast transport mutant growth, absorbance 615 nm, 18 h; stronger effect = higher value
[9] = OD615 S. cerevisiae growth inhibition, permissive medium, pilot counter-assay, permissive growth control for S. cerevisiae lifespan shortening project (AID 705); details: OD615, 24 h, at 10 µM, stronger effect = higher value
[10] = Restrictive medium S. cerevisiae growth inhibition, OD615, pilot screen of yeast lifespan reduction project, restrictive growth control (AID 706;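 active = growth inhibition above a set limit, 3 SD over mean compound inhibition, in both replicates, cut at about 43% in these data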;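 also: modified DeaD lifespan yeast strain shifted to restrictive glucose medium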); details: OD615, 48 h, at 10 µM, stronger effect = higher value
[11] = viability gain of MRP-1-high H69AR cells under doxorubicin, pilot screen, MRP-1 activator project, CellTiter-Glo, duplicate (AID 807;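 active = viability increase at or above a cutoff of the median across tested compounds plus 3 SD, cut at about 8.5% in these data, passing the limit was not always enough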;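 also: compound pretreatment 18-22 h then 72 h combined with doxorubicin; 0% = doxorubicin alone and 100% = vehicle without doxorubicin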); details: H69AR viability with doxorubicin, CellTiter-Glo luminescence; at 10 µM; stronger effect = higher value
[12] = growth suppression of beta-catenin knockout HCT116, pilot screen, human colon tumor cells (AID 823;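 active = cell viability at or below a set limit in both duplicate runs, the limit being the all-compound median minus 4 SD, cut at about 23% in these data, passing the limit was not always enough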;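 also: 0% = wells killed by 20 µM Hyamine and 100% = untreated DMSO cell wells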); details: CellTiter-Glo, 60 h, at 10 µM, stronger effect = lower value
[13] = growth suppression of PTEN-deleted HCT116, pilot screen, cell-based, HCT116 clonal line, CellTiter-Glo (AID 824;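 active = viability at or below 27.92% in each of two runs, the all-compound median minus 4 SD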;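 also: 0% = 20 µM Hyamine control and 100% = vehicle cell control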); details: 60 h, at 10 µM, stronger effect = lower value
[14] = inhibitors of the yeast RAM network, pilot screen, dse1pr::URA3 reporter, 5-FOA selection (AID 869;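 active = inhibition over a set limit, the all-compound mean plus 3 SD, in both replicate runs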;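 also: 0% = DMSO wells with no growth and 100% = 10 µM 1-NA-PP1 with full growth; RAM network block rescues cells from 5-FOA so hits raise OD615 growth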); details: S. cerevisiae dse1pr::URA3 5-FOA growth, OD615, 2 d; at 10 µM; stronger effect = higher value; strain carries analog-sensitive mutant Cbk1 kinase
[15] = RAM signaling pathway blockade in yeast – S. cerevisiae, Pdr1DBD-CYC8 efflux-inhibited sensitized strain, primary screen (AID 1298;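 active = RAM network inhibition above 8.4% in each of two replicates, 3 SD over the compound average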;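 also: 0% = DMSO untreated cells without growth and 100% = 10 µM 1-NA-PP1 full growth; higher means more yeast growth rescued from 5-FOA killing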); details: S. cerevisiae cbk1-as DSE1-URA3 strain, 5-FOA growth OD615, 2 d; at 50 µM; stronger effect = higher value
[16] = H69AR cells + 2 uM doxorubicin, measured here: viability with 2 uM doxorubicin, stronger effect = lower value
[17] = H69AR cells, compound alone cytotoxicity

Sequence of Receptor tyrosine-protein kinase erbB-2 (Homo sapiens) (P04626 whole entry, looked up): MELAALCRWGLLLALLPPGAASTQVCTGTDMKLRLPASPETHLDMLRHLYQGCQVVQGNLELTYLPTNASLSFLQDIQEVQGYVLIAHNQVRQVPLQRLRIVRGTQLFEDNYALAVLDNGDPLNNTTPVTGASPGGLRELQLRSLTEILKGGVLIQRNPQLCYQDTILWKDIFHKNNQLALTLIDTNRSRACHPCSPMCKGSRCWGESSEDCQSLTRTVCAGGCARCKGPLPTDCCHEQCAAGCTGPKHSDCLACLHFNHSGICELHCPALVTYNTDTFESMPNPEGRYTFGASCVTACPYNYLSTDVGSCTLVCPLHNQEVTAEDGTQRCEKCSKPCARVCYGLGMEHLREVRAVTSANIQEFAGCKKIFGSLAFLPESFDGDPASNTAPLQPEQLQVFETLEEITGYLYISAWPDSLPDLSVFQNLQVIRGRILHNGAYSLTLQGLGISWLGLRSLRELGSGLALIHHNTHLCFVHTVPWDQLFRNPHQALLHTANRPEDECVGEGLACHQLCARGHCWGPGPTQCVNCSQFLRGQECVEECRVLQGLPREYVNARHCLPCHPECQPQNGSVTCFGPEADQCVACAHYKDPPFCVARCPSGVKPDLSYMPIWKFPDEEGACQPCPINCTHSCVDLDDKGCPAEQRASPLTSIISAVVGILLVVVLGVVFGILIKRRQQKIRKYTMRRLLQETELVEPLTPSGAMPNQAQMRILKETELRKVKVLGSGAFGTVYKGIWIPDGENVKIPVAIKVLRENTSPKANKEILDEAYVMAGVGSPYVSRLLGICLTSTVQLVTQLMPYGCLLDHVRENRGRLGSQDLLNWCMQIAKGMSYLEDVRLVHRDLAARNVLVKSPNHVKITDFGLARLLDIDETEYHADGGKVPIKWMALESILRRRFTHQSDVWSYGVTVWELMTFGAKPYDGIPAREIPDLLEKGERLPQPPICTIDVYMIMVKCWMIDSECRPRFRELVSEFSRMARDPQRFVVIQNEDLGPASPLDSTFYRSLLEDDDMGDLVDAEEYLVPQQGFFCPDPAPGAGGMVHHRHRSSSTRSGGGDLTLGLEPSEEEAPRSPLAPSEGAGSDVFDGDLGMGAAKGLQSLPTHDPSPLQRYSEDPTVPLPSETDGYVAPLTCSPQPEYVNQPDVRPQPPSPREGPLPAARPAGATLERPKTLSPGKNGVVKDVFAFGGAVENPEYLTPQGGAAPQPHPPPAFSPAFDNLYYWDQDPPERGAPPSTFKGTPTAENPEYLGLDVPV

SMILES | viability [1] [%] | Her2 level [2] | viability [3] | viability [4] | viability [5] | differential viability (reversal) ([6]; H69AR cells + 2 uM doxorubicin) | viability [6, 16] [%] | viability [6, 17] [%] | inhibition [7] | inhibition [8] | growth inhibition [9] | growth inhibition [10] | viability increase [11] | viability [12] | viability [13] | inhibition [14] | RAM network inhibition [15]
O=C(Cn1cc2c(n1)CCCC2)NCCc1ccccc1 | 105 | 100% (inactive) | 105% (inactive) | 103% (inactive) | 88.4% (inactive) | -22.7% (inactive) | 111 | 88.4 | -1.6% (inactive) | -4.33% (inactive) | -2.47% (inactive) | -9.12% (inactive) | -0.17% (inactive) | 106% (inactive) | 95.3% (inactive) | 1.38% (inactive) | 1.42% (inactive)
COc1ccc(-n2c(Cc3cccn3C)nnc2SCC(=O)Nc2ccccc2)cc1 | 88.5 | 104% (inactive) | 88.5% (inactive) | 99% (inactive) | 82.2% (inactive) | -6.77% (inactive) | 88.9 | 82.2 | -5.87% (inactive) | 4% (inactive) | 1.29% (inactive) | 15.6% (inactive) | -2.51% (inactive) | 99.5% (inactive) | 85.3% (inactive) | 2.68% (inactive) | 2.14% (inactive)
CCC(Oc1ccccc1)C(=O)Nc1ccccc1OC (stereo not drawn) | 86 | 72.5% (inactive) | 86% (inactive) | 99.4% (inactive) | 97.4% (inactive) | 12.6% (inactive) | 84.8 | 97.4 | -6.35% (inactive) | 3.61% (inactive) | -1.92% (inactive) | 8.91% (inactive) | -3.52% (inactive) | 90% (inactive) | 87% (inactive) | 1.94% (inactive) | 5.73% (inactive)
Cc1onc(-c2ccccc2Cl)c1C(=O)Nc1cnn(Cc2ccccc2)c1 | 88.5 | 98% (inactive) | 88.5% (inactive) | 73.6% (inactive) | 81.5% (inactive) | -5.4% (inactive) | 86.9 | 81.5 | -5.73% (inactive) | 0.33% (inactive) | -12.3% (inactive) | -9.34% (inactive) | 1.54% (inactive) | 83.2% (inactive) | 73% (inactive) | 1.07% (inactive) | 2.37% (inactive)
CC1(C)CC(=O)C(C=NCC2CCNCC2)=C(O)C1 | 104 | 117% (inactive) | 104% (inactive) | 106% (inactive) | 93.8% (inactive) | -4.75% (inactive) | 98.5 | 93.8 | 1.04% (inactive) | 1.67% (inactive) | -20.1% (inactive) | -16.9% (inactive) | -1.11% (inactive) | 92.2% (inactive) | 92.3% (inactive) | 2.66% (inactive) | 6.82% (inactive)
CCCCn1c(CN2CCN(c3ccc(F)cc3)CC2)nc2c1c(=O)n(C)c(=O)n2C | 98 | 93% (inactive) | 98% (inactive) | 66.9% (inactive) | 95.5% (inactive) | -3.86% (inactive) | 99.3 | 95.5 | -3.33% (inactive) | -5.74% (inactive) | -8.42% (inactive) | -1.05% (inactive) | -0.4% (inactive) | 80.3% (inactive) | 85.8% (inactive) | 1.07% (inactive) | 3.49% (inactive)
CCOc1ccc(N2CC(C(=O)Nc3ccccc3OC)CC2=O)cc1 (stereo not drawn) | 106 | 98% (inactive) | 106% (inactive) | 110% (inactive) | 95.7% (inactive) | 9.71% (inactive) | 86 | 95.7 | -3.87% (inactive) | -3% (inactive) | -7.43% (inactive) | -1.77% (inactive) | -1.73% (inactive) | 102% (inactive) | 102% (inactive) | 1.8% (inactive) | 0.63% (inactive)
O=C(Nc1ccc2c(c1)OCO2)c1ccc(CN2CCOCC2)cc1 | 97.5 | 88% (inactive) | 97.5% (inactive) | 98.7% (inactive) | 97.3% (inactive) | 9.03% (inactive) | 88.3 | 97.3 | -7.07% (inactive) | 7.1% (inactive) | -6.27% (inactive) | -16.3% (inactive) | 0.57% (inactive) | 71.3% (inactive) | 81.5% (inactive) | -0.165% (inactive) | 9.65% (inactive)
CCS(=O)(=O)c1nc2ccccc2n1Cc1ccccc1Cl | 101 | 93% (inactive) | 101% (inactive) | 109% (inactive) | 74.1% (inactive) | -9.51% (inactive) | 83.6 | 74.1 | -0.27% (inactive) | 5.33% (inactive) | -25.4% (inactive) | -20.7% (inactive) | -4.6% (inactive) | 71% (inactive) | 61.5% (inactive) | -0.515% (inactive) | 5.91% (inactive)
CCN1C(=O)c2cccc3c(NC(=O)c4ccc(S(=O)(=O)N(C)C)cc4)ccc1c23 | 86 | 95.5% (inactive) | 86% (inactive) | 53.6% (inactive) | 65.9% (inactive) | -3.87% (inactive) | 69.8 | 65.9 | 1.79% (inactive) | -7.17% (inactive) | -11.7% (inactive) | -15.2% (inactive) | -5.59% (inactive) | 73.5% (inactive) | 75.8% (inactive) | 0.195% (inactive) | 3.52% (inactive)
Cc1ccc(N2CCN(S(=O)(=O)N(C)C)CC2)c(C)c1 | 98.5 | 116% (inactive) | 98.5% (inactive) | 90.6% (inactive) | 83.5% (inactive) | -9.57% (inactive) | 93.1 | 83.5 | 1.73% (inactive) | 1.17% (inactive) | -11.1% (inactive) | -7.42% (inactive) | 0.57% (inactive) | 90.6% (inactive) | 88.1% (inactive) | 2.69% (inactive) | 6.03% (inactive)
COCCCNC(=O)c1ccc(CS(=O)(=O)c2ccc(OC)cc2)o1 | 104 | 105% (inactive) | 104% (inactive) | 95.4% (inactive) | 91.6% (inactive) | 4.5% (inactive) | 87.1 | 91.6 | -4% (inactive) | 2.62% (inactive) | -12% (inactive) | -24.6% (inactive) | -1.48% (inactive) | 98.6% (inactive) | 91% (inactive) | 0.405% (inactive) | 1.46% (inactive)
CC1Cc2nc(SCC(N)=O)n(Cc3ccccc3)c(=O)c2S1 (stereo not drawn) | 88.5 | 100% (inactive) | 88.5% (inactive) | 93.7% (inactive) | 88.3% (inactive) | 8.68% (inactive) | 79.6 | 88.3 | -3.6% (inactive) | -4.67% (inactive) | -18.9% (inactive) | -26.3% (inactive) | -1.84% (inactive) | 95.3% (inactive) | 90.9% (inactive) | 1.32% (inactive) | 1.84% (inactive)
COc1ccc(NC(=O)c2cc(C3CC3)on2)c(OC)c1 | 96.5 | 91.5% (inactive) | 96.5% (inactive) | 86.7% (inactive) | 91.2% (inactive) | -7.87% (inactive) | 99.1 | 91.2 | 0% (inactive) | 1.17% (inactive) | 4.41% (inactive) | 9.96% (inactive) | -1.92% (inactive) | 101% (inactive) | 92.2% (inactive) | -0.14% (inactive) | 4.64% (inactive)
CCCNC(=O)CS(=O)(=O)Cc1nc(-c2cccc(OC)c2)oc1C | 86 | 90.5% (inactive) | 86% (inactive) | 109% (inactive) | 87.7% (inactive) | -3.96% (inactive) | 91.7 | 87.7 | -0.53% (inactive) | 8.2% (inactive) | 7.42% (inactive) | -2.08% (inactive) | -0.31% (inactive) | 93.1% (inactive) | 87% (inactive) | 0.365% (inactive) | -0.47% (inactive)
CSc1ccccc1NC(=O)c1cnc2n(c1=O)CCS2 | 97.5 | 82.5% (inactive) | 97.5% (inactive) | 111% (inactive) | 84.7% (inactive) | -6.53% (inactive) | 91.3 | 84.7 | -1.87% (inactive) | -1.33% (inactive) | -10.6% (inactive) | 3.57% (inactive) | -0.39% (inactive) | 105% (inactive) | 85.8% (inactive) | 2.75% (inactive) | -0.78% (inactive)
COc1c(S(=O)(=O)n2nc(C)cc2C)ccc(Cl)c1Cl | 98 | 101% (inactive) | 98% (inactive) | 101% (inactive) | 98% (inactive) | -1.02% (inactive) | 99 | 98 | -2.76% (inactive) | 2.33% (inactive) | -5.31% (inactive) | 8.94% (inactive) | 1.75% (inactive) | 95.8% (inactive) | 86.2% (inactive) | 1.5% (inactive) | 2.6% (inactive)
Nc1nc2n(n1)C(c1cccc(Br)c1)CC(c1ccc(F)cc1)N2 (stereo not drawn) | 85 | 109% (inactive) | 85% (inactive) | 98.8% (inactive) | 111% (inactive) | -6.81% (inactive) | 117 | 111 | -1.03% (inactive) | -6.5% (inactive) | 2.49% (inactive) | 11.9% (inactive) | 0.72% (inactive) | 89.3% (inactive) | 89.3% (inactive) | 0.875% (inactive) | 2.61% (inactive)
CCOC(=O)N1CCN(c2cc(=O)n(-c3ccccc3Cl)c(=O)[nH]2)CC1 | 98.5 | 124% (inactive) | 98.5% (inactive) | 100% (inactive) | 86.9% (inactive) | -3.22% (inactive) | 90.1 | 86.9 | 0.27% (inactive) | 12.5% (inactive) | -9.94% (inactive) | -0.995% (inactive) | 1.69% (inactive) | 96.8% (inactive) | 105% (inactive) | 0.77% (inactive) | 4.58% (inactive)
